# Reference: the supplement of paper PMC3334620
# Whole data set: some 33,000 sequences, median “E-score (-0.5 to 0.5)” near -0.036, cut for the highest 2% near 0.37. For the sample, the highest values were picked, then their nearest neighbours and some sequences at random.
# Molecular target: T1, Yer064c (UniProt P40041)
# T1 sequence: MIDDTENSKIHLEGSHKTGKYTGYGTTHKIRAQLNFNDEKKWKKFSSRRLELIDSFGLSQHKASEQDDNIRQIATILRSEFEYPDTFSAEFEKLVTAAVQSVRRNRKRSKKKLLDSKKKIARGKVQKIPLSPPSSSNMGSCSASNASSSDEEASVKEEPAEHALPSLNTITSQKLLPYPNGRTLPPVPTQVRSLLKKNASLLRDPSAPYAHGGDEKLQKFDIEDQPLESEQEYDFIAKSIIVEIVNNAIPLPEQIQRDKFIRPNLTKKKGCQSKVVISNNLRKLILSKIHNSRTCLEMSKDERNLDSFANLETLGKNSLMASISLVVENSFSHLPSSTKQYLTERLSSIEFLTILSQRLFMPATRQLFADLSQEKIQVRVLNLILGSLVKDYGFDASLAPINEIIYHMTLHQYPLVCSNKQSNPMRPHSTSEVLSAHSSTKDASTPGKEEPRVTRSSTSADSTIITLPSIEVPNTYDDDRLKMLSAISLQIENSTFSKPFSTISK
# Assay: PBM E-score (8-mer binding enrichment) (E-score (-0.5 to 0.5)); higher = stronger / more preferred TF binding
# Conditions: protein concentration: 200 nM; construct: GST-full length
# Procedure: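 Universal 'all 10-mer' protein binding microarrays (Agilent AMADID 015681) probed with GST-tagged S. cerevisiae TFs (full-length or DBD) made by in vitro transcription/translation (PURExpress), about 100-200 nM. Bound TF was detected with fluorescent anti-GST. Each ungapped 8-mer (which stands for itself and its reverse complement) is scored by the PBM enrichment score (E-score), a modified Wilcoxon-Mann-Whitney statistic from -0.5 to +0.5, computed with the Universal PBM Analysis Suite. Scale: above 0.35 generally sequence-specific binding.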
row,Sequence,PBM E-score
1,CAGACACG,-0.14
2,AGATAGTA,0.177
3,ATCCCACG,0.07
4,CGGACTCC,0.191
5,CAAACGAC,0.0734
6,CAGAGTCA,0.469
7,ACGAATCC,0.171
8,GAGACACA,0.288
9,CATCATAA,0.0722
10,GGACTCCA,0.176
11,ACACGACT,0.408
12,AGTAAAGG,0.0771
13,ATGAGATA,0.0605
14,AGACAGCC,-0.181
15,ACATACAC,0.0835
16,ATTCGTCG,0.0523
17,ACGAGTCT,0.312
18,TGACTGAA,0.432
19,ATTGGGAC,0.0416
20,CTGTAGTA,0.13
21,CGCCTCGC,-0.087
22,CATCATAG,0.25
23,TCTCATAA,0.209
24,CGTCGTAC,-0.0504
25,CCCTCCCA,-0.298

row,Sequence,PBM E-score
1,CGCTGGTA,-0.0555
2,CTGACTAA,0.48
3,ACTGCGTA,0.0638
4,GCTAGTCA,0.448
5,AGTCAAGC,0.358
6,CCGCACCA,0.017
7,AACTCAGC,0.022
8,CACTACCA,-0.0175
9,GATGCTCC,-0.345
10,CCCACGTC,-0.157
11,AATCATAA,0.418
12,GGGAATCA,0.418
13,CTACTAAA,0.00127
14,ACTAACCG,0.163
15,GTGTCGAA,-0.00343
16,CGGACTGA,0.178
17,ACGGAGTG,-0.215
18,AACTATCC,-0.235
19,CCGAGCAA,-0.287
20,CCACTAGA,-0.195
21,ATTCACTG,0.138
22,CTTTAATC,0.29
23,AGCGGAAG,-0.191
24,AAGTCAAA,0.288
25,CAGTCGCC,0.254

row,Sequence,PBM E-score
1,ATTGAATC,0.375
2,GCTGATTA,0.392
3,CGTCAATC,0.17
4,GAGTACTC,0.381
5,AGTCAGTG,0.427
6,CCGAGGAC,-0.0294
7,CCATTACG,-0.038
8,AAAGACCA,-0.029
9,AGAATCAT,0.44
10,GAAGAGTA,0.0801
11,CAGTAAAG,0.0694
12,AGACTATA,0.35
13,AGTCAACC,0.442
14,GGTCACTA,-0.234
15,AACCAACC,-0.128
16,AGGGGGGA,-0.362
17,CACGAGTA,0.0787
18,ACTCTCAC,0.173
19,CAAGACTC,0.429
20,AACTCTTA,0.0866
21,AAGTCCCT,-0.127
22,GCGGTTAC,0.0193
23,CCACCCCA,-0.0763
24,CCGTATGC,-0.167
25,TCGTAGCA,0.128

row,Sequence,PBM E-score
1,AGTGACTA,0.469
2,TAAAGTAA,0.049
3,AGAGAGTG,-0.104
4,AGGGCTGC,-0.346
5,CGTAATCC,-0.0532
6,AGGAATCA,0.429
7,AGTGATAA,-0.0496
8,ATAGGCAG,-0.0153
9,ACAGCGAC,0.00958
10,ACCTTGGA,-0.0702
11,GCCCTTAA,-0.185
12,GAGTCGTA,0.453
13,AATTCAAT,0.0175
14,AACTGTTA,0.0274
15,CTCGACTC,0.34
16,GTAATCAA,0.325
17,ACTACGAT,0.233
18,CGAAAAAA,0.0432
19,CGTCATGA,0.253
20,TATAGTAA,0.0693
21,AACGGGAT,-0.185
22,CGAAGCCA,0.0935
23,AGCTAAGG,-0.317
24,AAGCATTG,-0.159
25,GAGACTGC,0.217

row,Sequence,PBM E-score
1,AAGTCATC,0.471
2,CCATAGCC,-0.0772
3,CGTGACAA,-0.253
4,ACTTTACT,0.159
5,TGAGTCCA,0.397
6,GACTCCAA,0.418
7,TGACTACA,0.476
8,CTGGCTAA,0.23
9,AGGCGACC,-0.191
10,CTAAGGTA,0.105
11,GTACAGGA,-0.0544
12,AAGTCAAC,0.367
13,AGCTGACT,0.458
14,ACATCGGA,0.0356
15,GTCATGAA,0.308
16,GCTAAAAA,0.0668
17,CATAGTCC,0.304
18,GAGTCGCC,0.439
19,CAATTGCG,-0.0914
20,AACTCCCC,0.0421
21,CATGATTA,0.453
22,GAGGTGAC,0.224
23,AGAGCTGA,0.0408
24,CGTTGCGC,-0.22
25,CTATAGTC,0.37

row,Sequence,PBM E-score
1,AAGGAGTG,-0.187
2,AGATGACT,0.487
3,AGGACTCA,0.468
4,GGTCTTAC,0.131
5,CCTAATTA,-0.151
6,AGGTAACG,-0.0878
7,AGGACTCG,0.306
8,CCCGACTA,0.314
9,AGCGCTGG,0.0943
10,CTCCCGAG,0.0821
11,GACGAGTC,0.408
12,GTGAATCA,0.48
13,CAAGACGC,-0.166
14,GACTAGGA,0.376
15,CGTGGAGC,-0.124
16,CACTCTGC,-0.0532
17,CGGTAGTA,0.0891
18,ACATAGTC,0.386
19,ATGGGGAC,-0.14
20,GAATGCTA,-0.277
21,AGACACTG,0.0291
22,ATGTAGTG,0.0118
23,CCTATGAC,0.235
24,ACACGTGC,-0.0356
25,CTTTCAAA,0.0256

row,Sequence,PBM E-score
1,GACTAGTC,0.408
2,AATATAAA,0.0817
3,CAATCAGG,0.218
4,AAGGTACG,-0.094
5,CTACAGAC,-0.184
6,AATCTGAC,0.23
7,CCTTTCTA,-0.251
8,ATGAGTCC,0.442
9,CTTTAGAC,0.108
10,AGTCAAGA,0.414
11,ATAAGTCG,0.223
12,GCGACCCC,-0.237
13,AGAAACAG,-0.164
14,GGCCGGAA,-0.146
15,GACTCTCC,0.411
16,CCTCACCA,-0.134
17,AATGACAG,-0.045
18,ACTCAGTG,0.251
19,TCGAATAA,-0.00971
20,AACGCTCA,-0.103
21,ATTAATCG,0.269
22,ATAGTTGC,0.0257
